Assay outcomes as filed in PubChem BioAssay.
Pf growth 48h: inhibits P. falciparum growth in the first generation, 48 h; P. falciparum luciferase growth in erythrocytes, 48 h; Potency, µM (titrated, usually from 28.7 µM), inactives show top-dose activity change, negative = inhibition, most hits filed as inhibitors; 310,000 compounds, 5.9% hits; AID 504832
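Luciferase-expressing P. falciparum in infected erythrocytes (2% hematocrit, 0.1% parasitemia final) in RPMI 1640/0.5% Albumax were exposed to compound for 48 hours at 37 C, 5% CO2; growth read as luminescence.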
AMA1 RON2 block: inhibitors of Plasmodium falciparum AMA1-RON2 interaction | AlphaScreen AMA1-biotinylated RON2 peptide binding | Potency, µM (doses to about 58.2 µM), inactives show at the highest dose activity change, negative = inhibition, usual class: inhibitors | 360,000 compounds, 0.2% hits | AID 720542;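 further: 0% = vehicle wells and -100% = peptide control; nearly all actives have a fitted effect of over 45% in size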
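AMA1 (3D7) with his tag at 25 nM final met compounds first, then biotinylated RON2 peptide at 25 nM; detection used donor plus acceptor beads, 10 µg/mL apiece, read by AlphaScreen after 30 min at room temperature.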
Pf growth 96h: P. falciparum growth inhibition at 96 hours | Potency, µM (doses to about 28.7 µM), for inactives: top-dose activity change, negative = inhibition, usual class: inhibitors | 320,000 compounds, 6.9% hits | P. falciparum luciferase reporter growth, 96 h | AID 504834
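P. falciparum expressing integrated firefly luciferase grown in erythrocytes (2% hematocrit, 0.05% parasitemia final) with compounds for 96 hours at 37 C, 5% CO2. Growth inhibition read as loss of luminescence after adding luciferase detection reagent.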
HCV inhibitor: inhibitors of hepatitis C virus infection | Potency, µM (highest dose often 41.8 µM), for the others: top-dose activity change, negative = inhibition, most hits filed as inhibitors | 340,000 compounds, 3.4% hits | AID 651820 | Huh7.5.1 HCVcc-Cre infection, luciferase reporter, 44 h
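Reporter virus HCVcc-Cre (~0.5 moi) infects cells exposed to compound; seeding density 1,000 cells/well with 4 h settling beforehand. Luminescence, 15 sec read, taken 44 h post-infection following a 15 min RT substrate incubation.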
Starred values were filed as active, the others as inactive; ? = inconclusive; nt = no result given; [ ] = dose if it differs, or a comment. The list is not random: actives were taken first. Their share in the collection is about 11%. The call rests on the fitted dose curve; in most records, active means well fitted curve in the direction sought with a large enough effect; inconclusive means small, poorly fitted or top-dose-only effect, or another doubt; inactive means no such curve, though single readings can be large; an effect the other way counts as inactive or inconclusive. Unless noted, on the % scale 0 is the no-effect control and ±100 the full control effect; potency means the concentration at half of the fitted maximal effect.

SMILES	Pf growth 48h	AMA1 RON2 block	Pf growth 96h	HCV inhibitor
CCOc1ccc(-n2c(SCC(N)=O)nc3sc4c(c3c2=O)CCN(C)C4)cc1	1.47µM*	-8.7%	0.657µM*	12.5%
CC(Cl)C(=O)Nc1cc(C(F)(F)F)ccc1N1CCOCC1 (stereo not given)	?	-3.1%	?	0.8%
Cc1cccc(N2CCN(C(=O)c3ccc4nc(-c5ccco5)c(-c5ccco5)nc4c3)CC2C)c1 (stereo not given)	?	?	?	10µM*
CC(C)(C)S(=O)(=O)N1C[C@@H]2CC/C=C\C/C=C\2[C@H]1CCO	nt	0.9%	nt	3.5%
C#CCOCCOCCOCCNc1nc(N2CCN(C(=O)CCCCCCCCCCNC(=O)[C@H](CCC(=O)O)n3cc(CCCCCN)nn3)CC2)nc(N2CCN(C(=O)CCCCCCCCCCNC(=O)[C@@H]([C@H](C)O)n3cc(C)nn3)CC2)n1	3.29µM*	11.2%	?	5.7%
O=C(NC1CCCCC1)C(c1cccnc1)N(C(=O)c1csnn1)c1ccccc1 (stereo not given)	-8.5%	-0.6%	1.8%	-3.5%
Cc1ccc(CNC(=O)CSCc2cccc(F)c2)cc1	85.8%	-1.4%	-0.5%	-3.3%
COc1ccc(-c2cc(C(F)(F)F)nc(SCC(=O)NCc3cccs3)n2)cc1	11.7µM*	4.2%	?	-8.1%
COc1cc(-c2nnc(SCC3(c4ccc(Br)cc4)OCCO3)o2)cc(OC)c1OC	10.4µM*	0.0%	13.1µM*	?
CN(CCc1ccccn1)C(=O)CC1C(=O)NCCN1Cc1ccc(-c2ccccc2)cc1 (stereo not given)	?	7.9%	11.7µM*	25.8%
Cc1ccc(N(Cc2ccccc2)C(=O)Cc2ccc(S(=O)(=O)N3CCOCC3)s2)cc1	13.1µM*	-20.5%	?	?
COc1cccc(CNC(=O)CCCc2nnc3n(C)c(=O)c4sccc4n23)c1	?	-6.3%	-3.6%	9.0%
Cc1cccc(C)c1NC(=O)C(=O)NCc1ccccn1	5.9%	9.5%	70.1%	-0.1%
Cc1c(Br)c([N+](=O)[O-])nn1CC(=O)Nc1ccc(Cc2ccncc2)cc1	-11.2%	-10.2%	?	?
Clc1cccc(-c2nnc(SCc3nc4ccccc4[nH]3)n2Cc2ccco2)c1	?	19.0%	-0.1%[5.75 µM]	-27.2%
CCN(CC)S(=O)(=O)c1ccc(Cl)c(NC(=O)COC(=O)c2c(C)noc2C)c1	11.0%	10.4%	45.5%	?
COc1cc(S(=O)(=O)Nc2ccccc2C(=O)N2CCCCC2)ccc1NC(C)=O	-25.2%	2.7%	-12.3%	8.7%
COc1ccc(C(=O)Nc2ccccc2N2CCCC2)cc1S(=O)(=O)N1CCOCC1	?	1.4%	?	-16.4%
c1csc(C2C3=C(Nc4ncnn42)c2ccccc2OC3)c1 (stereo not given)	?	-10.6%	13.1µM*	6.8%
c1csc(CNc2nc(-c3cccs3)nc3ccccc23)c1	-26.0%	2.7%	?	?
COc1ccc(-n2c(-c3ccc(Br)cc3)c[n+]3c2SC(C)C3)cc1 (stereo not given)	0.329µM*	-1.8%	?	-2.9%
CCN1CCN(C2=C(NS(=O)(=O)c3ccc(C)cc3)C(=O)c3ccccc3C2=O)CC1	2.94µM*	0.2%	1.65µM*	?
COCCN(CCOC)C(=O)c1sc2nc(-c3ccccc3)cn2c1C	1.0%	0.2%	31.6%	10.8%
CCc1cc(=O)oc2c3c(cc(OCC(=O)NCc4ccco4)c12)OC(C)(C)CC3	32.4%	-19.2%	?	1.26µM*
O=C(NS(=O)(=O)Oc1ccc(Cl)cc1)OC[C@@H]1CCCN2CCCC[C@H]12	-11.7%	9.9%	-5.7%	11.7%
SMILES	Pf growth 48h	AMA1 RON2 block	Pf growth 96h	HCV inhibitor
CCCCCCN(C(=O)CCCCCN1C(=O)NC(c2ccc(-c3ccccc3)cc2)C(C(=O)OCc2ccccc2)=C1C)C(C(=O)NCCCC)c1ccc(-c2ccccc2)cc1 (stereo not given)	0.828µM*	nt	0.262µM*	nt
O=C(NCCCn1ccnc1)c1nn2c(C(F)(F)F)cc(-c3ccccc3)nc2c1Cl	14.7µM*	-9.1%	-10.1%	10µM*
Oc1ccc(Cl)c2cccnc12	13.5µM*	5.5%	12µM*	?
CCOc1ccc(NC(=O)CCN2C(=O)c3cccc([N+](=O)[O-])c3C2=O)cc1	6.6%	3.8%	?	-2.5%
COc1ccc(CCn2c(=N)c(C(=O)N3CCN(C)CC3)cc3c(=O)n4ccccc4nc32)cc1	nt	-12.4%	?	-14.9%
O=C(Nc1ccc(F)cc1)c1ccc(NC(=O)C2CCCO2)cc1 (stereo not given)	33.4%	-4.5%	1.85µM*	-21.8%
CCOC(=O)c1cnc2c(ccc3ccccc32)c1NCCCN(C)C	4.15µM*	-0.3%	?	?
COc1ccc(C2=Nc3ccccc3N(C(=O)c3ccc4ncccc4c3)C2C(=O)NC2CCCC2)cc1 (stereo not given)	nt	-10.4%	nt	nt
NC12CC3CC(CC(C3)C1)C2	-12.6%	0.0%	?	1.4%[8.37 µM]
c1ccc(CCNCCOc2ccccc2)cc1	8.9%	-1.8%	?	-4.6%
Cc1sc2ncnc(N3CCC(C(=O)NNC(=O)COc4ccc(Cl)cc4)CC3)c2c1C	nt	89.1%	nt	-20.6%
O=C(CN1CCCC1)Nc1ccccc1Sc1ccc(Cl)cc1	?	?	?	10.8%
Cc1cc(C)n(-c2nc(SCC(=O)O)c3c4c(sc3n2)COC(C)(C)C4)n1	?	2.3%	?	-1.6%
COC(=O)c1c(NC(=O)CN2CCN(C(=O)c3ccco3)CC2)c2c(C)cccc2n1C	?	1.6%	nt	8.3%
COc1ccc(OC)c(C(C)NC(=O)Nc2cccc(C(C)=O)c2)c1 (stereo not given)	5.7%	-2.1%	0.0%	-18.0%
CCN1CCCC1CNC(=O)c1ccc2c(c1)N(Cc1ccccc1F)C(=O)c1ccccc1S2(=O)=O (stereo not given)	9.28µM*	1.2%	10.9%	10µM*
Cc1cc(-c2ccco2)c(C#N)c2nc3ccccc3n12	13.9%	-0.8%	154.0%	?
NNC(=O)CCc1nc2ccccc2[nH]1	?	nt	2.0%	nt
O=C(O)Cc1c[nH]c2ccccc12	nt	8.3%	nt	27.2%
CCCc1cc(=O)oc2cc(C)cc(OCC(=O)Nc3cccnc3)c12	0.147µM*	0.0%	0.0928µM*	?
O=C(O)CCCC(=O)N1N=C(c2ccccc2)CC1c1ccc2nccnc2c1 (stereo not given)	13.9%	-8.0%	3.7µM*	4.0%
COc1ccc(C2CC(c3cccs3)=NN2C(=O)CSc2nc(=O)n3ccc(C)cc3n2)cc1 (stereo not given)	11.7µM*	1.9%	?	?
Cc1c(NCc2nc3ccccc3[nH]2)c(=O)n(-c2ccccc2)n1C	21.4%	68.3%	13.1µM*	17.8%
CCOC(=O)N1CCC(NS(=O)(=O)c2ccc(NC(C)=O)c(Cl)c2)CC1	51.0%	24.3%	-7.4%	6.31µM*
CCOC(=O)c1cc2c(=O)n3ccccc3nc2n(CCOC)c1=NC(=O)C(C)(C)C	23.0%	13.5%	-11.4%	?
O=C(Nc1ccccc1)c1cccn(Cc2ccccc2)c1=O	0.0%	-11.3%	357.2%	10µM*
